CYP2C9 inhib: blocks human cytochrome P450 2C9. P11712. CYP2C9 Supersomes, luciferin-H conversion, luminescence. inhibition, % at 5 µM. 96,000 tested, 20% active;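 active = blocking of liver enzyme CYP2C9 beyond about 50% at 5 µM, limit read from the data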
PostGolgi ctrl: inhibits growth of the yeast control strain. AID 738. efflux-deficient yeast background strain, growth absorbance A615, 16 h. inhibition, % at 10 µM. 98,000 tested, 5% active
CYP2C9 activ: increases human cytochrome P450 2C9 activity. recombinant CYP2C9, luciferin-H conversion, luminescence; active compounds read high; factor 1 = untreated enzyme, 0 = blocked. 96,000 tested, 1.4% active. P11712. activation factor at 5 µM. AID 1024;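 active = activation factor of 2 or more for CYP2C9 at a 5 µM dose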;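 also: 0 = sulfaphenazole-blocked wells and 1 = vehicle-only wells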
PostGolgi yeast: growth inhibition of a yeast mutant, post-Golgi transport screen | 98,000 tested, 0.9% active | inhibition, % at 10 µM | post-Golgi transport phenotypic cell assay | AID 739;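 also: yeast cells grown in 1536-well plates; yeast grown about 18 h at 30C before absorbance read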
CYP2C19 act: increases human CYP2C19 enzyme activity; activation factor at 5 µM; P33261; 96,000 tested, under 10 active; recombinant CYP2C19, luciferin-H EGE luminescence; active compounds read high; 0 = fully inhibited enzyme, 1 = untreated enzyme;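 active = activation factor of at least 2 at 5 µM in the primary screen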;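 also: 0 = wells with 2.5 mM tranylcypromine and 1 = vehicle-only wells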
Target sequence (P33261 whole entry, looked up): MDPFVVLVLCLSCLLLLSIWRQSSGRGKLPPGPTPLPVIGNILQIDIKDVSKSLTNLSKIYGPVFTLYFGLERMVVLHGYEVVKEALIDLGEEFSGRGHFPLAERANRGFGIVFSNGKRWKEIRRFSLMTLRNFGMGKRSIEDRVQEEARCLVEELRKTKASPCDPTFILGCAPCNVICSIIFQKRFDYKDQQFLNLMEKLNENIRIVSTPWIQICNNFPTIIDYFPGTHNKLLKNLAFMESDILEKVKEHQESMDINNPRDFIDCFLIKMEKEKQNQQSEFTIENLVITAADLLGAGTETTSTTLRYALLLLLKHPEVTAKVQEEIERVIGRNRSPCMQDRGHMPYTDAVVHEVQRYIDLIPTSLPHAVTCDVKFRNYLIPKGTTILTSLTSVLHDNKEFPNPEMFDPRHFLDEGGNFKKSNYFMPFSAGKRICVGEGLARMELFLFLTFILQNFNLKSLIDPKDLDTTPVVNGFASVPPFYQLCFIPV
CYP2C19 inh: human CYP2C19 inhibition | 96,000 tested, 21% active | inhibition, % at 5 µM | CYP2C19 Supersomes, luciferin-H EGE luminescence, 30 min;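 active = CYP2C19 inhibition above a set limit at 5 µM in the primary screen, cut at about 50% in these data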;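 also: plate controls were negative control wells for no effect and 2.5 mM tranylcypromine positive control for full effect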
Numbers without * were called inactive; nt = no result given. Sampled rows, rich in hits. Any-hit rate of the full collection: about 32%. Rule as the data show it, unless noted: active = inhibition above about 30%; inactive = the rest.

SMILES | CYP2C9 inhib | PostGolgi ctrl | CYP2C9 activ | PostGolgi yeast | CYP2C19 act | CYP2C19 inh
CCOc1cc(CNC2CCCC2)cc(Cl)c1OCc1ccccc1 | 17 | 4 | 0.8 | 3 | 0.2 | 76*
O=C(Oc1cccc(Br)c1)c1cccnc1 | -10 | 34* | 1.1 | 12 | 1 | 3
COc1ccccc1CNC(=O)COC(=O)c1n[nH]c2ccccc12 | -134 | 6 | 2.3* | -2 | 0 | 97*
CCOC(=O)c1c(CSC(=N)N)n(-c2ccc(C)cc2)c2cc(Br)c(OC(C)=O)cc12 | 65* | 3 | 0.3 | -11 | 0.6 | 36
O=C(Cc1ccc(S(=O)(=O)N2CCCC2)s1)Nc1nc2c(s1)CCCC2 | 30 | 11 | 0.7 | -2 | 0.8 | 23
CC(C)NS(=O)(=O)c1ccc2c(c1)oc(=O)n2C | nt | 12 | nt | 2 | nt | nt
O=C(c1ccc2c(c1)OCO2)[C@@H]1[C@@H]2C(=O)N(C3CCCCC3)C(=O)[C@@H]2C2c3ccccc3C=CN21 (stereo partly specified) | 76* | 5 | 0.2 | 17 | 0.4 | 58*
COc1ccc(NC(=O)CSc2nnc(COc3ccccc3)n2Cc2ccco2)cc1OC | 42 | 14 | 0.6 | -6 | 0.7 | 31
COc1ccc(-c2cc(OC(=O)c3ccc(F)cc3)c3c(C)oc(C)c3c(=O)c2)cc1 | 56* | 2 | 0.4 | -1 | 1 | 0
COc1ccc(-c2cc(=O)oc3c(C)c(OCc4nn[nH]n4)ccc23)cc1 | 97* | -5 | 0 | 1 | 0.2 | 79*
CC(C)CCN1C(=O)c2ccccc2C1C(=O)NCc1cccnc1 (stereo unspecified) | 19 | -3 | 0.8 | 6 | 0.4 | 62*
CCn1c(SCC(=O)N2CCCc3ccccc32)nc2ccccc2c1=O | 97* | 40* | 0 | -1 | 0.3 | 69*
Cc1ccc(C(=O)CSc2nnc(-c3cccs3)n2C)o1 | 11 | 17 | 0.9 | -1 | 0.5 | 51*
Cn1nnc2cc(C(=O)NC(C)(C)C)ccc21 | -1 | 37* | 1 | 4 | 1 | -1
CCOC(=O)C1C2C=CC3(CN(C4CCCC4)C(=O)C13)O2 (stereo unspecified) | -10 | 4 | 1.1 | -6 | 0.9 | 11
O=S(=O)(Nc1ncnc2sc3c(c12)CCC3)c1ccc2ccccc2c1 | 79* | 18 | 0.2 | 5 | 0.8 | 17
COCCNC(=O)CN(CCc1ccccc1)S(=O)(=O)c1ccc(OC)cc1 | -12 | 4 | 1.1 | -3 | 0.4 | 60*
Cc1ccc(C)c(N(CC(N)=O)S(C)(=O)=O)c1 | -14 | 16 | 1.1 | -3 | 1.1 | -7
CCOC(=O)CN1C(=O)C2Cc3ccccc3CN2C1=S (stereo unspecified) | 23 | 1 | 0.8 | 4 | 0.3 | 70*
Cc1c(N=Cc2ccc(-c3ccc(Cl)cc3)o2)c(=O)n(-c2ccccc2)n1C | 18 | -6 | 0.8 | -3 | 0.4 | 59*
COc1ccccc1-c1nnc(NC(=O)C(C)C)s1 | 20 | 13 | 0.8 | 21 | 0.7 | 28
CC(=O)NC(CCS(C)(=O)=O)C(=O)Nc1c(C)cccc1C (stereo unspecified) | -10 | 3 | 1.1 | -18 | 1.2 | -15
CC(CCc1ccccc1)NC(=O)C1CCN(S(=O)(=O)N2CCCCC2)CC1 (stereo unspecified) | 23 | -2 | 0.8 | 13 | 0.9 | 11
COC(=O)c1cc2oc(C)cc2n1CC(=O)Nc1cc(C)cc(C)c1 | 4 | 2 | 1 | -1 | 1.1 | -11
COc1cc(SC)ccc1C(=O)Nc1ccc2c(c1)CCN2S(C)(=O)=O | -60 | 9 | 1.6 | -4 | 0.6 | 35
SMILES | CYP2C9 inhib | PostGolgi ctrl | CYP2C9 activ | PostGolgi yeast | CYP2C19 act | CYP2C19 inh
COc1cc(S(=O)(=O)N2CCCC3(CCCCC3)C2)ccc1-n1cnnn1 | -4 | 16 | 1 | 7 | 0.6 | 39
CC(C)N(Cc1nc2ccccc2[nH]1)C(C)C | 6 | 3 | 0.9 | 4 | 1 | 1
O=C(NCc1ccco1)c1ccc(COCC(F)(F)C(F)F)cc1 | 12 | 8 | 0.9 | 3 | 1 | -1
Cc1ccccc1Cn1c(=O)n(CCCC(=O)NCc2ccco2)c(=O)c2sccc21 | 94* | 11 | 0.1 | -6 | 0.1 | 89*
CC(C)Cn1c(N)c(C(=O)NCC2CCCO2)c2nc3ccccc3nc21 (stereo unspecified) | 85* | 10 | 0.1 | -3 | 0.4 | 65*
COc1ccccc1NS(=O)(=O)c1cc(Cl)ccc1OC | 48 | 10 | 0.5 | 8 | 0 | 97*
O=C(Nc1ccccc1)C1CCN(C(=O)c2ccccc2)CC1 | 35 | 16 | 0.6 | -1 | 0.8 | 23
c1ccc(-c2ccccc2-c2nc(-c3ccncc3)no2)cc1 | 74* | 56* | 0.3 | 17 | 0.1 | 91*
COCCNC(=O)c1cn(C)c2ccc(S(=O)(=O)N(C)C3CCCCC3)cc2c1=O | 32 | 30* | 0.7 | -15 | 0.9 | 8
Cc1ccc(-n2c(Cc3cccn3C)nnc2SCC(=O)Nc2cc(C)on2)cc1 | 5 | -4 | 0.9 | 0 | 1 | 2
CSc1ccccc1NC(=O)c1c(C)noc1C | -4 | 6 | 1 | -8 | 0.9 | 10
O=C(Oc1ccc2c(c1)C(=O)c1ccccc1CO2)c1ccccc1 | 73* | 4 | 0.3 | 20 | 0.8 | 17
COc1ccc(C)cc1NC(=O)C1CCCN1C(=O)OCc1ccccc1 (stereo unspecified) | -10 | 3 | 1.1 | -20 | 0.7 | 32
COCCn1nnnc1CN(Cc1cccnc1)Cc1cc2cc(OC)ccc2[nH]c1=O | 11 | 9 | 0.9 | 4 | 0.7 | 25
Cc1ccc2cc(CN(CC3CCCO3)C(=O)C(C)C)c(=O)[nH]c2c1 (stereo unspecified) | nt | 9 | nt | 5 | nt | nt
Cc1noc(C)c1S(=O)(=O)N(C)CC(=O)Nc1ccc(F)cc1 | 36 | 2 | 0.6 | -1 | 0.7 | 26
COc1cc(NC(=O)C2CCCN(S(=O)(=O)c3cccc4nsnc34)C2)cc(OC)c1 (stereo unspecified) | 63* | 7 | 0.4 | -4 | 0.7 | 29
Cc1ccc2c(c1)NC(=O)C(CC(=O)NC1CCCCC1C)O2 (stereo unspecified) | -23 | 3 | 1.2 | -2 | 0.9 | 6

Source: PubChem BioAssay
